Laboratory results from PubChem BioAssay AID1159506 (National Center for Advancing Translational Sciences (NCATS), 2015).
Whole data set: some 59,000 sequences, median the read-out near -0.00055, cut for the lowest 2% near -2. The full list was thinned out, with the lowest values kept by preference.

experiment: Identification of proteins required for the processing of the EWS-FLI1 nascent transcript; conditions: TC32 Ewing sarcoma NR0B1-luc vs CMV-luc (EWS-FLI1 target promoter against control promoter), 48 h; screened at 20 nM (by protocol);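 further: robust z of luciferase light less the median z of siRNAs with the same seed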
In short: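 Genome-wide siRNA screen (Ambion v4.1, three siRNAs per gene, 20 nM final, RNAiMax) in Ewing sarcoma TC32 cells carrying NR0B1-promoter or CMV-promoter luciferase; OneGlo luciferase read 48 h post-transfection. Data normalized, z-score-MAD transformed and seed-adjusted.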

Row | Sequence | seed-corrected z-score
1 | UUCUCAUCACUUGUAGCCU against ANKRD36C | 0.48
2 | UCUUCGAACUGAAUGAGUG against ME2 | 0.165
3 | UCUCGUAGAACAUUGCUGG against VPS53 | -0.933
4 | UUUCAUCUCUCUUAGAUAC against AP3S1 | -0.346
5 | UCGAUGAACAACCAUAUGC against PRKAA2 | 0.499
6 | UACAGCAUCGUCUUCUACC against TMEM246 | 0.565
7 | UAUGUCUUUCAGACUGACC against RPTN | -1
8 | UUCUCGAUGCUUGUGGUUU against DMBX1 | -0.553
9 | UUGGUUGUCAGAGUAGGUG against HSPA1L | -2.39
10 | UUUCGUAACCCUUCUGGGC against GNPTAB | 0.263
11 | UCAAGGAUAAGAGAGAUUG against RORC | 0.034
12 | AAUUCCAUGAGGGCCUUCC against CDKN2AIPNLP1 | -2.53
13 | AGCUUGAGAAUUUACUUGG against HIST1H2BL | -2.21
14 | UCUUUAAGAAUUGCACAUC against NAAA | -0.571
15 | AAGUGGAACCGAUACUUCC against SPDYE14P | -0.205
16 | AAAUAUAUAGGGCAUCCAG against PLEKHM1P1 | 0.174
17 | AAAGUUUUCCCUUAUGAUG against MYADML2 | 0.381
18 | UCCAGUAACAAUUAAUGCC against LRRC37A | 0.451
19 | UUGUGAACUGAUUACACUG against CCDC66 | 0.423
20 | UUCCGUACAAAAUUGUGCA against ARAF | -0.24
21 | UAUGUCCCAAAUAUACACC against SLC36A3 | 0.459
22 | UUCUGGAGUAGCAAGCUAC against POLR2D | -2.24

Row | Sequence | seed-corrected z-score
23 | AAAGAUACAGGUUAAAGGC against HIST2H2BF | -0.321
24 | UUUCUUAGGUGUAUUGACC against PRDX1 | -1.23
25 | AAUCUAACUGCAUUCGUUG against RSBN1L | 0.409
26 | UUCUGCAUAAGUAGUUUUC against INIP | -2.13
27 | UUACUUUGUAGAUACAACA against FAM201A | -1.74
28 | UAUCUUGUGGUGGUAGAGC against METTL23 | 0.782
29 | UUACACUUCAUUUCCAGAG against WNT11 | 1.06
30 | UAGUGGAAGACGGAAAAGU against SFN | -0.0924
31 | AAUCCUCUUAUGAAUAACG against ZNF331 | -0.158
32 | AAUCUUCAAACAGCCGCUC against CHRNA3 | -2.52
33 | AGCAUUACAACUAAAAUCC against ZSCAN10 | -3.27
34 | AAAGGCCCAACAUCUGACU against ZDHHC8P1 | 0.314
35 | UGCGCUUACGCUUCUUACC against HIST1H2BB | -0.822
36 | UGAUCGUACAGGUGCAUCG against IL1B | -0.147
37 | AAGACUAUAAAUCAUGUAG against LMBRD1 | -0.385
38 | UUCUUUCACGCUUAGUUUC against LOC729978 | 0.995
39 | UGAGCUACAUGUGAAGGCC against ZNF35 | -0.965
40 | AUAGUUUAUAAGUCCUAUC against CGRRF1 | 0.53
41 | UAUAGAUCAACAAAAAUAC against TRMT112 | 0.21
42 | UUCUUUCCAAACGCAAGAU against RPRML | -2.78
43 | UUACAUCCAAUUGUAAAGG against C5orf22 | -2.74
44 | UCUACUGUCAUUGAGACCA against SNRPB | -2.67

Row | Sequence | seed-corrected z-score
45 | AAUGAUCCCACAGAUAUCA against IKZF1 | 0.796
46 | UCUUCUCGAACAGAGGUCG against F2 | -0.0868
47 | UCCUCCCUAACAAAUAGGC against NUDT16 | -0.295
48 | AUAGGUACUACAUAUGAGC against DSC2 | -0.323
49 | UACUGAGUAGUAGUUGGGC against DISP3 | -2.25
50 | UCAACAUUAGGUUUCUUAG against TAF9B | 0.431
51 | UGUGGGUUAAAAGUCAGCA against CDK4 | -1.59
52 | UUCUUCAUCAGAUGGUUCC against SF3B2 | -3.21
53 | UAUACUCGAAAUGUGGUUC against KIAA1586 | -0.337
54 | AUCACUCUCACAUACAUGG against RCAN1 | -0.288
55 | UAAUUUCAGAGUAUGUCCG against PCDHAC2 | -0.214
56 | UCUAGAUACUUAAUGGUGC against LAMP2 | 0.192
57 | UACUUGUGAUCAUCUAGAC against PSMD1 | -2.21
58 | ACACUGACAAAUGUUAGGC against VWDE | -2.22
59 | UGCUCAAUCUGAUAGAUGG against TP63 | -0.257
60 | UCUCUAACUUCGACCCUCU against C19orf68 | 0.527
61 | UGUAUCUCGAUCUUCACCG against STRN | -0.0881
62 | UUACUAGCUCCGGUGGCAC against KCNK4 | -0.0516
63 | UCUUAGACCCUGGAGGUGG against TBRG4 | -0.178
64 | UCACGUUUAUUCUGAAUCC against NDC1 | -1.1
65 | UUCGAAAUGCCUGAUAGCC against P3H2 | 0.287
66 | UUCCGGUUCCUCAUCUUCU against NUCKS1 | -0.00682

Row | Sequence | seed-corrected z-score
67 | AAACUUGGUUGAGUGAUCC against KRBA2 | 0.654
68 | UUCGUGUAGGGUGUGUAGC against OSGIN1 | 0.000927
69 | UUUGUAACAUCAAUCAGAG against EXOC4 | 0.287
70 | UAAGUAACCCAAGUAUUGC against C2orf69 | 0.361
71 | GGAUUUGCAGCGCAAAGCC against LYPD1 | -0.365
72 | UGGUUAGCAAUGCAUAUUC against SV2C | 0.364
73 | UUCGAUGAACUUCUUUUGC against BROX | 1.04
74 | UUCACGUUCAUUGCAGUCU against RAB5C | -1.4
75 | UUUGCUCUCAUUCUCCGCA against SF3B5 | -3.03
76 | UACGUUAGGACGGCUCAGG against RLTPR | -1.06
77 | UAAUUGUCAGCUGAUUGUC against CDC6 | -0.689
78 | UUGUUGAUCACUUUGACGG against IKZF3 | 0.604
79 | UAUUCGUACUCAAACGUGC against SFPQ | -2.1
80 | UAAAUAAUAUUGCACAUAC against FAM228A | 0.618
81 | AUCCGAACACCCAUAAGCC against POLK | -0.479
82 | UAUCAUCCAAAACUGUAUC against ASNSD1 | 0.0108
83 | UUAGCAGCUUGUUAAUUUC against ISY1 | -0.616
84 | AUCAGAAUCAGGAUAGGCC against RND2 | 0.812
85 | AUAGACAACUUUGAGGUCC against AP1S1 | -0.000301
